Screening data: PubChem BioAssay, National Center for Advancing Translational Sciences (NCATS)
Sampled rows, rich in hits. Any-hit rate of the full collection: about 4.7%.
TRHR agonist: activates the human TRH receptor; P34981; TRHR cells, calcium flux fluo-8, FDSS agonist mode; activation, % at 2 µM; 360,000 tested, 0.18% active; note: 0% is about no effect
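Read-out: compound-evoked intracellular calcium rise in TRHR cells, fluo-8 dye, kinetic FDSS fluorescence at 1 s/cycle following a 10-cycle baseline. Cells cultured overnight before dye loading (30 min–1.5 h, RT).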
TRHR enhancer: allosterically enhances the human TRH receptor. P34981. TRHR cells, fluo-8 calcium fluorescence, EC20 TRH enhancement. enhancement, % at 2 µM. 360,000 tested, 0.66% active. AID 493056; in the data active = enhancement above about 30%; note: 0% is about no effect
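TRHR-expressing cells loaded with fluo-8 calcium dye were read kinetically (ex 480/em 530) during compound addition, then stimulated with an EC20 of TRH (10 nM final). Enhancement of the Gq-mediated intracellular calcium response was scored.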
D1 ag: human D1 receptor agonism; HEK293 T-REx D1 cells, calcium flux, agonist mode; P21728; AID 504660; activation, % at 2 µM; 360,000 tested, 1% active; note: 0% is about no effect
Target sequence (P21728 whole entry, looked up): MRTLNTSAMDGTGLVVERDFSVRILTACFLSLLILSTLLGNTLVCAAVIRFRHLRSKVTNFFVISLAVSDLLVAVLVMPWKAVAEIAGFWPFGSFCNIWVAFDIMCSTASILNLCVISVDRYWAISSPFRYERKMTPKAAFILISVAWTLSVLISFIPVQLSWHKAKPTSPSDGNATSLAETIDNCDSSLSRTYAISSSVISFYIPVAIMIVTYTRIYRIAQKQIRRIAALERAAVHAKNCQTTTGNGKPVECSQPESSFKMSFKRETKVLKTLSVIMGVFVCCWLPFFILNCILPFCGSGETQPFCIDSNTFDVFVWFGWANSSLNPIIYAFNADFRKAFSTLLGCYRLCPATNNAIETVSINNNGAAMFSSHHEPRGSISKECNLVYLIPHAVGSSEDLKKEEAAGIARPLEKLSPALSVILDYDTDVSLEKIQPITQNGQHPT
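Agonism was scored from calcium flux recorded over 180 s (1 read/s) after pintool compound addition, following a 10-cycle baseline. Cells were inducible force-coupled HEK293 TREx D1, plated overnight at 30 C and loaded with no-wash calcium dye.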
D1 antagonist: blocks dopamine activation of the human D1 receptor | P21728 | HEK293 TREx D1 cells, calcium flux, dopamine EC80; stronger effect = lower value | activity change, negative = inhibition, % at 10 µM | 360,000 tested, 3.2% active | AID 504652; in the data active = activity change below about -30%; note: % is set by controls: 0 for no effect and ±100 for the full control effect
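Cells carrying a force-coupled, tetracycline-inducible human D1 receptor report calcium flux. Each well gets a 10 s baseline, compound with 180 s monitoring, then an EC80 dopamine stimulus with a second 180 s kinetic read.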
D1 potentiator: enhances dopamine response at the human D1 receptor; 360,000 tested, 0.036% active; potentiation, % at 10 µM; AID 504651; P21728; HEK293 TREx D1 cells, calcium flux, dopamine EC20 potentiation; in the data active = potentiation above about 30%; note: 0% is about no effect
* = called active by the depositor; nt = not tested or not shown. Cut-off read from the data, not from the text of the source, unless noted: active = activation above about 30%; inactive = the rest.

SMILES | TRHR agonist | TRHR enhancer | D1 ag | D1 antagonist | D1 potentiator
COc1cc(OC)c(CNC2CCCCCC2)cc1Br | 0 | 27 | 62* | -11 | -12
CN(Cc1c(C(=O)N(C)Cc2ccccc2)nc2ccccn12)CC1Cc2ccccc2O1 (stereo not given) | -1 | 3 | 2 | -10 | -3
COc1ccccc1CNC(=O)c1cnc2sc(N3CCCCCC3)nn2c1=O | 0 | -1 | -1 | 8 | -1
COc1ccc(CCNC(=O)CCc2c(C)nc3c(-c4ccc(F)cc4)c(C)nn3c2C)cc1OC | -1 | 3 | 0 | 6 | -3
O=C(O)c1c(C(=O)N2N=C3/C(=C/c4ccccc4)CCCC3C2c2ccccc2)cccc1[N+](=O)[O-] (stereo not given) | 0 | -4 | 3 | 4 | 5
COc1ccc(-c2c(NC(=O)c3ccco3)oc3ccccc3c2=O)cc1OC | 0 | 17 | 1 | -6 | 4
CCCCCCN(CCCCCC)C(=O)Cc1c(-c2ccc(F)cc2)[nH]c2ccccc12 | 0 | 8 | -1 | -61* | -7
O=C(CN1C(=O)COc2ccccc21)NCCc1ccc(Cl)cc1 | 0 | -7 | -2 | -15 | 1
CCOc1ccc(CNC(=O)CCCn2c(=O)c3cccn3c3ccc(F)cc32)cc1 | 0 | -1 | 4 | -4 | 5
COc1ccc(OC)c2c1sc(=NC(=O)C1CCCCC1)n2C | 0 | -5 | 2 | -8 | 0
CC(=O)c1nc2ccccc2n1S(=O)(=O)c1ccc(Cl)cc1 | -1 | 2 | 5 | -36* | -10
CCOc1ccc(-n2cc(-c3ccccc3)c3c(N4CCN(c5ccccc5OC)CC4)ncnc32)cc1 | 0 | -6 | -2 | -32* | -1
COC(=O)c1cn(-c2ccccc2)c(C)c1C(=O)OC | 0 | 6 | 50* | 5 | -4
Cc1ccc(N=Cc2c(O)c3ccccc3n(C)c2=O)cc1 | 0 | -15 | -1 | 5 | 2
CCc1ccc(NC(=O)Cn2c(-c3cncs3)nc3ccccc32)cc1 | -1 | -2 | -1 | 1 | 1
COc1ccc(NC(=O)CSc2nnc(-c3nonc3NC(C)=O)n2-c2ccccc2)cc1 | 0 | 1 | -2 | -46* | 1
CC(=O)c1cc(-c2ccc(F)cc2)n(CC(=O)NC2CCCCCC2)c1C | 0 | -4 | 2 | -5 | -4
COc1ccccc1N1CCN(C(=O)c2cc(-c3ccc4c(c3)OCO4)on2)CC1 | 0 | 1 | 1 | -5 | -4
CCN(c1ccccc1)S(=O)(=O)c1cccc(C(=O)NCc2ccncc2)c1 | 0 | 31* | 5 | 7 | -10
CCCCOP(=O)(OCCCC)C(O)c1ccc(N(C)C)cc1 (stereo not given) | 0 | 0 | 4 | -37* | -11
CCOc1ccc(NC(=O)C2CCN(C(=O)NC3CCCCC3)CC2)cc1 | 0 | 6 | -1 | -35* | 4
CN1C(=O)CC(N2CCC(C(N)=O)CC2)C1=O (stereo not given) | 0 | 2 | 2 | -4 | -1
O=C(NCc1ccc(N2CCCC2=O)cc1)c1cc(COc2c(F)cccc2F)on1 | 0 | 0 | 18 | -32* | -6
CCn1c(O)c(/C=C2\C=Nc3ccccc32)sc1=O | 1 | -5 | 0 | -1 | -6
CCOC(=O)c1sc(NC(=O)c2nc3nc(C)cc(C(F)F)n3n2)c(C(=O)OC(C)C)c1C | 0 | -4 | 1 | -11 | -1
SMILES | TRHR agonist | TRHR enhancer | D1 ag | D1 antagonist | D1 potentiator
Cc1cccc(NC(=O)CSc2ccc(-c3sc(-c4ccccc4)nc3C)nn2)c1C | 0 | -6 | 7 | -1 | 3
COC(=O)c1cccc(NC(=S)Nc2ccc(Cl)c(Cl)c2)c1 | 0 | -7 | 7 | -31* | -4
CC(=Nc1ccc(C)cc1C)c1sc2ccccc2c1O | 5 | 0 | 21 | -12 | -6
O=C(Cn1cc(SCc2ccc(F)cc2)c2ccccc21)N1CCCCC1 | 0 | 2 | 3 | -9 | -1
O=C(N/N=C/c1ccsc1)c1c[nH]c2ccccc12 | 0 | -2 | 3 | -46* | -2
CC(C)C(c1nnnn1C1CCCCC1)N1CCc2ccccc21 (stereo not given) | -1 | 0 | 0 | 6 | 2
CCCOc1ccc(-c2nn(-c3ccccc3)cc2/C=C2\SC(N)=NC2=O)cc1C | 1 | -1 | 1 | -74* | -10
Cc1cc(C)n2c(SCC(=O)NCc3ccco3)nnc2n1 | 1 | 1 | 0 | -59* | 0
O=Cc1c(NCc2ccccc2Cl)c2ccccc2[nH]c1=O | 0 | -2 | 3 | -33* | -1
C/C(=N\Nc1nccnc1Cl)c1ccc(Br)cc1 | -3 | -3 | 2 | 7 | -4
O=[N+]([O-])c1c(NCCO)cc(N2CCCCCC2)c2nonc12 | -1 | 5 | 6 | -43* | -2
COc1ccc(CC(=O)Nc2sc3c(c2C(=O)Nc2cccc(C)c2)CCCCC3)cc1 | 0 | 8 | -2 | 5 | 3
COc1ccc2cc(C(=O)NCc3ccccc3CN3CCCC3)ccc2c1 | 1 | -1 | 3 | -64* | -15
O=C(/C=C/c1ccccc1)N1CCN(Cc2cc(=O)n3nc(-c4ccccc4)sc3n2)CC1 | 0 | 2 | 0 | -3 | -1
C=CCOc1cccc(C2/C(=C(\O)c3ccc(F)cc3)C(=O)C(=O)N2CCN(C)C)c1 (stereo not given) | 0 | -3 | -1 | -53* | -5
CCOC(=O)C1CCN(c2nc3c(S(=O)(=O)c4ccccc4)nnn3c3ccc(Cl)cc23)CC1 | 0 | 4 | 2 | 21 | -5
COc1cccc(Nc2nc3ccccc3nc2NS(=O)(=O)c2cccs2)c1 | 1 | -3 | 16 | -32* | -6
COc1ccccc1C(=O)Nc1ccc(C(=O)N2CCCCC2)cc1 | 0 | -3 | 5 | -21 | -1
CCOc1cc2c(cc1/C=C/c1noc(C)c1[N+](=O)[O-])OC(C)C2 (stereo not given) | 97* | 5 | 74* | -17 | 6
CCOc1ccc(NS(=O)(=O)c2ccc(C(=O)NCc3ccccn3)cc2)cc1 | 5 | -2 | 33* | 8 | -19
COc1cccc(CNn2c(-c3cccc(C)c3)nc3ccccc3c2=O)c1 | 1 | 37* | 5 | 8 | -4
Cn1c(=O)oc2cc(S(=O)(=O)NC3CCCc4ccccc43)ccc21 (stereo not given) | 1 | 1 | 20 | -36* | nt
CCOC(=O)C1=C(C)Nc2ncnn2C1c1cc(Br)ccc1F (stereo not given) | -1 | -1 | -1 | -33* | 3
CCOc1ccc(NC(=O)c2c(NCc3sccc3C)sc3c2CCCCC3)cc1 | 0 | -3 | 0 | -7 | -2
